Reference: PubChem BioAssay AID1508600 (Functional Genomics Laboratory (NCATS/FGL), 2020)
About 3,700 (7%) of roughly 53,000 sequences were called active.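 The calls were made as follows: active = gene knockdowns whose robust z-score for IL-1 alpha signal is at least 2 or at most -2, so actives lie on both sides; inactive = the rest.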 This excerpt belongs to a sample that is enriched for actives.

Assay: Components of the Cytosolic LPS Sensing Pathway: Gene Identification via Genome-wide siRNA Screen;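 also: robust z of the log signal after scaling to non-targeting control siRNA wells of the plate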
Conditions: RAW264.7 macrophages, IL-1a HTRF, actives lie on both sides, screened at 100 nM (by protocol), cells primed 5 h with Pam3CSK4 first
How it was run: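 RAW264.7 mouse macrophages reverse-transfected with single siRNAs (100 nM final) for 48h, primed with Pam3CSK4 for 5 hours, then transfected with LipidA for 24 hour. Supernatant IL-1a read by HTRF; values normalized to negative-control median, log-transformed robust z-scores.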

Row | Sequence | z-score
1 | GGACUGUUGCAUGACUCUCTT against Evc | 1.08 (inactive)
2 | GGGAAGAAAUCCAAGAAGATT against Cnpy3 | -0.836 (inactive)
3 | GGUUUUACAUUCUGUGUUUTT against Spata9 | -0.898 (inactive)
4 | CCAAAACGGAAUCCUAAUATT against Nyap2 | -1.34 (inactive)
5 | CGAUUGAUGAAUCUGGUUCTT against Racgap1 | -0.31 (inactive)
6 | CGGAUUCGGGAAUUCUAUCTT against Pcgf1 | 0.143 (inactive)
7 | GGAGCUCUGGCACUUUGUCTT against Gramd1b | 0.37 (inactive)
8 | GCUCCUCCAUCAGUUAGAUTT against Ube2v2 | -1.06 (inactive)
9 | GCAAAUUCACCGGAAAAUGTT against Sorbs3 | 1.04 (inactive)
10 | GGUACAACAAAAAUGUGACTT against Vmn1r73 | -1.39 (inactive)
11 | CGACCAUACGAAUGCGGCATT against Zfp865 | 0.498 (inactive)
12 | GUCAUCACAAGUCAAGAAGTT against Prol1 | -1.25 (inactive)
13 | CCAGCUAUACGAAGACUUCTT against Hdhd3 | 0.0525 (inactive)
14 | GCAGGAUAUGUAAAGGUUUTT against Gimap3 | -0.924 (inactive)
15 | CCAUGAGACAAGAUUUAGATT against Olfr818 | -0.751 (inactive)
16 | GGACAAAUUGUAUGGCGAATT against Hecw2 | -0.402 (inactive)
17 | GGUCAAAGUGAUUGUGUGUTT against Cdh16 | 0.555 (inactive)
18 | CCAGAGUAAUUCAUCAUACTT against Agxt | 0.172 (inactive)
19 | GUUUUGUUUCAGAGCAGAATT against Olfr900 | -0.134 (inactive)
20 | GCCUUCUUGAACUGAAAGATT against Spc24 | -2.04 (active)
21 | GCACAGAGGUCAGUUAAAGTT against St8sia3 | 1 (inactive)
22 | CCUGAUAUUCCAUCCUGAATT against Acad10 | -0.626 (inactive)

Row | Sequence | z-score
23 | GGAAAGCUUGAAUGUUGAGTT against Mup3 | 1.44 (inactive)
24 | CCACUGUGCAAGAAGCACGTT against Ldb3 | -0.129 (inactive)
25 | GGGUUCGAGGAAAAGGAAGTT against Acsf3 | 0.65 (inactive)
26 | GGAUAUGCUCAGAGGUUUUTT against Pex11g | 2.2 (active)
27 | GGGACCAAGAAGGAUAACUTT against Flrt1 | 1.4 (inactive)
28 | GGCUUUUUCCACAUGUGCCTT against Olfr514 | -2.29 (active)
29 | GGUUAAGUUCCUCUGGAACTT against Pnliprp2 | -0.0719 (inactive)
30 | GCCUUUACCCAAAUUAUCATT against Defb4 | 0.567 (inactive)
31 | CCCACCACAAGCUAAUACATT against Ubac1 | -0.0826 (inactive)
32 | GCAACAGUUGGUCUAAAAUTT against Psma1 | -2.11 (active)
33 | GCAAUGAGUGCUAGUUUUUTT against Cdc42 | 2.6 (active)
34 | GCAAUGCGACGUGCUCUAUTT against Trim67 | 0.136 (inactive)
35 | GACAGAGGAAUUUGUCUCCTT against Olfr1120 | 2.1 (active)
36 | GGACCCUCUAGAUGACCAATT against Trem2 | -1.09 (inactive)
37 | GCGAUGACCAAAAAUAUUGTT against Tmc1 | -0.0131 (inactive)
38 | GGACACCUGAUUUUCUUCUTT against Slc41a3 | -0.364 (inactive)
39 | AGCUGCUCUGAGUUAGAAATT against Scd2 | 0.934 (inactive)
40 | GGCACUUCCUCCCUCAACATT against 4833420G17Rik | -0.57 (inactive)
41 | GCCUGUCUCCUCAAUGCUUTT against Gm9903 | -0.319 (inactive)
42 | GGGAGUUACUAACCACUUCTT against Gja3 | -2.05 (active)
43 | GGCAGAUUGUGAAAAAACUTT against Slc9a6 | -0.503 (inactive)
44 | GGUGUUUUGUGAAUUGAAATT against Leprotl1 | -1.05 (inactive)

Row | Sequence | z-score
45 | GCACCAAGUCGUAUAAACATT against Sh3glb1 | -0.391 (inactive)
46 | CCUCCAUUGAUACUCAAGUTT against Pycr1 | 0.0219 (inactive)
47 | UUAAGCCGCUUUUGAAGCUTT against Olfr1200 | 0.812 (inactive)
48 | GGCUCUGCUAUUUCUCCUGTT against Olfr17 | -1.16 (inactive)
49 | GCGAUUGAGAGGCUACACUTT against Pigb | 0.402 (inactive)
50 | GGCAAUCUCCUUUAAUUGATT against Zfp329 | 0.237 (inactive)
51 | GGGUCAAUCAUGAAUGUUUTT against Pak4 | -1.02 (inactive)
52 | GCAGCUUUAGGUCCAUUCGTT against Pkd2l2 | -0.696 (inactive)
53 | CCUUUACUGUCCAUUCCGATT against Stxbp2 | -0.533 (inactive)
54 | CCAACACUACCAGAGAACGTT against Pfkfb1 | -0.808 (inactive)
55 | CCCAGCAGGCCAUAUUAGUTT against Cks1b | 0.377 (inactive)
56 | GGAACUGCUCAUAAAAACATT against Evi2b | 0.0355 (inactive)
57 | CCUGAAGAAAGAAUCCCUATT against Nobox | 0.241 (inactive)
58 | GGCCAGAAGAUUCCUAAAGTT against Gulp1 | 3.38 (active)
59 | CCCUGUUAUUAUCUUGAUUTT against Arv1 | -1.16 (inactive)
60 | UGCUGUGGUCACUCCCAUGTT against Olfr457 | -2.04 (active)
61 | CCCUGGUAAACACCAAUAGTT against Ctnna1 | 0.849 (inactive)
62 | GGCUAUUGAGCUCUUUGUCTT against Qpctl | -0.661 (inactive)
63 | GAGCAAUAAGCUAGGGUGATT against Olfr1428 | 0.239 (inactive)
64 | CGAUUCAAGGUAACAUAGATT against Esrrg | 1.66 (inactive)
65 | CCACCCUGAUUUAAGAAGGTT against Ndufs3 | 2.53 (active)
66 | CCAUGUGACAGCAUUGUUGTT against Axin1 | 0.754 (inactive)

Row | Sequence | z-score
67 | CAGGAAAUUAGCGAUGUGGTT against Abl2 | 0.206 (inactive)
68 | GGAUGAGAGUCCACAGCAATT against Lpar3 | -1.26 (inactive)
69 | GGGAAGCAGAAAUGAGAAATT against Pdcd5 | 0.135 (inactive)
70 | GGCCUUCACUGAUGAAUGUTT against Pramel32 | -2.21 (active)
71 | GGACGAAGAGGAGAAAGAGTT against Ccdc184 | -1.25 (inactive)
72 | GCCCGACCUGUUGAGAAGATT against Znhit3 | 1.43 (inactive)
73 | CCUGGUGCUAUGGACUAAATT against Tectb | -1.15 (inactive)
74 | GGUUUGAAUGUCACCGGCATT against Defb29 | -1.22 (inactive)
75 | GAGUGAGCAAAUACCAGUUTT against 1700001J03Rik | 2.52 (active)
76 | CCUGCUACAAGUAUCUCAATT against Fdft1 | 2.85 (active)
77 | GCUAUUUAGUUAGUUGUGUTT against Acbd3 | 0.334 (inactive)
78 | GGUACUUUGGAGAUUGUAATT against Rdh14 | -0.462 (inactive)
79 | CGGUGCUUGCUUCUAUGUGTT against Olfr642 | 0.201 (inactive)
80 | GAGACAGAUAGGCAGAAAATT against Olfr478 | -1.02 (inactive)
81 | AUAUCAGACUGACAUAGCATT against Obox5 | 2.47 (active)
82 | GGUGGUCACCAAGAAGUUUTT against Prps2 | 2.52 (active)
83 | GGGCAAAUAGUCAAUGACCTT against Ces1e | 0.661 (inactive)
84 | CGAAAGCAUUGCCUACUUUTT against Anks3 | 0.843 (inactive)
85 | GGGACUCAGAAUCCACACUTT against Olfr1046 | 1.91 (inactive)
86 | GGAGCAGAUACCCUAGCCUTT against Mtx1 | 0.698 (inactive)
87 | GCCAAUCUGGUGAUACUUCTT against Vmn1r71 | -1.64 (inactive)
88 | CCGGAAAACAAAAUUGCUATT against Obp1a | 0.492 (inactive)

Row | Sequence | z-score
89 | GCUGCCUACCUGUGAAAGUTT against Pgam2 | 2.82 (active)
90 | CGCAGCUUUCUAUACUGGCTT against Ngf | 2.41 (active)
91 | GGACGAGAACGAUAAUUACTT against Dsc2 | 0.335 (inactive)
92 | GGUGCAUUAUCUUGGUUCGTT against Hmga2 | -2.46 (active)
93 | CGUGUGUUCCGGAAACAGATT against Tnfrsf11b | -0.188 (inactive)
94 | CCUGAAAUGCUAAGACUACTT against Gm5142 | 1.15 (inactive)
95 | GGACUCUCAGAAGAAUGAUTT against Hmmr | 2.98 (active)
96 | GGGAAAAGGUCAGUGAAGUTT against Fam219b | -0.305 (inactive)
97 | GGAAGUCCACGAAACUAAATT against Prl3d1 | 0.359 (inactive)
98 | GGAUCAACCACAUCAGCUCTT against Hrh2 | -0.838 (inactive)
99 | GGAGCAUUGCCUUUUAAAGTT against Psph | -0.474 (inactive)
100 | GGAGCUACGAAGAGGAUCUTT against Wdr45b | -2.69 (active)
101 | GGAAAUAUGAUAGAAUGCCTT against Pramel32 | 0.17 (inactive)
102 | GGAGAGAGAUGCCCAAAUCTT against Zfp507 | -0.362 (inactive)
103 | GGCAGACAUAAGGCUUUCUTT against Olfr1056 | -0.754 (inactive)
104 | GGAAGAAUCCACUUUGAACTT against Chil4 | 0.048 (inactive)
105 | GCAGAAACGAUUGUACCAUTT against Ar | 1.37 (inactive)
106 | CCAACGCGAACGAGAACUATT against C1qb | -0.0813 (inactive)
107 | GCCAUGUGCACUGAAUAUATT against Gfral | -1.87 (inactive)
108 | GGACUUCUCUGGGACUUCATT against Syt9 | 0.406 (inactive)
